Compound activity (PubChem)
Shown are actives, neighbours in structure and some others; about 2.4% of the full set was active somewhere.
ClpP mod – qHTS Assay for Activators of ClpP. purified B. subtilis ClpP, FRET peptide cleavage, 20 min. hit rate 1.9% among 340,000. Potency, µM (highest dose often 57.5 µM), for inactives: at the top dose activity change, negative = active. ATP-dependent Clp protease proteolytic subunit (Bacillus subtilis (strain 168)), P80244; active = well fitted falling curve with a large enough effect; inconclusive = small, poorly fitted or top-dose-only effect; inactive = no such curve, though single readings can be large or run the other way; note: the source files actives as falling curves though it sought activators and does not explain the sign; nearly all actives have a fitted effect of over 65% in size
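Purified B. subtilis ClpP, 10 microg/mL final in Tris/HCl pH8 with KCl, BSA, glycerol and Tween-20, cleaved an Abz/nitrotyrosine-quenched decapeptide. Fluorescence (ex 320, em 430) was read at 0 and 20 min at room temperature. Delta was normalized to 5.8 microM ADEP and DMSO/no-enzyme controls.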
PTAP TSG101 blk – qHTS Assay for Iinhibitors of HIV-1 Budding by Blocking the Interaction of PTAP/TSG101 | Tumor susceptibility gene 101 protein (Homo sapiens), Q99816 | Fluorescence polarization, FITC-PTAP peptide / Tsg101 binding | Potency, µM (titrated, usually from 115 µM), for the others: at the top dose activity change, negative = inhibition, most hits filed as inhibitors | 340,000 tested, under 10 active | AID 493005, 2010; active = well fitted inhibition curve with a large enough effect in the main read-out, with a control signal flat, not every such curve was filed as active; inconclusive = small, poorly fitted or top-dose-only effect, or effect the other way, or a change in a side signal; inactive = no such curve, though single readings can be large or run the other way; note: % of control where 0% means no effect
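Tsg101 binding domain (10 uM final) was mixed with compound and a FITC-labeled PTAP peptide (50 nM final) in HEPES pH 7.5 buffer with NaCl, Tween 20, EDTA and TCEP; fluorescence polarization was read after 20 min at r.t.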
ALOX12 inh – Primary qHTS assay for inhibitors of human arachidonate 12S-lipoxygenase (ALOX12): Round 2. Polyunsaturated fatty acid lipoxygenase ALOX12 (Homo sapiens), P18054. purified 12hLO, xylenol orange hydroperoxide absorbance. Potency, µM (doses to about 108 µM), for inactives: top-dose activity change, negative = inhibition, actives largely listed as inhibitors. hit rate 1.1% among 580,000. AID 1671190, 2021; active = well fitted curve in the direction sought with a large enough effect; inconclusive = small, poorly fitted or top-dose-only effect, or another doubt; inactive = no such curve, though single readings can be large; an effect the other way counts as inactive or inconclusive; note: % is set by controls: 0 for no effect and ±100 for the full control effect
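Purified human 12hLO at 150 nM in 25 mM Hepes, 0.01% Triton X-100, pH 7.0, preincubated 15 min at room temperature with compound. Reaction started with 40 uM arachidonic acid, 30 min at room temperature. Hydroperoxide measured by Fe-xylenol orange, 573/405 nm absorbance ratio.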
TDP1 block – qHTS Assay for Inhibitors of Tyrosyl-DNA Phosphodiesterase (TDP1); recombinant TDP1, AlphaScreen DNA substrate cleavage; hit rate 0.28% among 350,000; Potency, µM (series often up to 130 µM), without a hit: at the highest dose activity change, negative = inhibition, actives largely listed as inhibitors; AID 485290, 2010; Tyrosyl-DNA phosphodiesterase 1 (Homo sapiens), Q9NUW8; active = well fitted curve in the direction sought with a large enough effect; inconclusive = small, poorly fitted or top-dose-only effect, or another doubt; inactive = no such curve, though single readings can be large; an effect the other way counts as inactive or inconclusive; note: % is set by controls: 0 for no effect and ±100 for the full control effect; nearly all actives have a fitted effect of over 40% in size
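Enzyme-compound mixtures sat 15 min at room temperature, followed by a 5 min reaction with 15 nM final substrate and 10 min with AlphaScreen beads. Recombinant human Tdp1 was used at 1 nM final.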
Rango dissoc inh – qHTS Assay for Inhibitors of RanGTP induced Rango (Ran-regulated importin-beta cargo) - Importin beta complex dissociation; Snurportin-1 (Homo sapiens) + GTP-binding nuclear protein Ran (Homo sapiens) + Importin …; Biochemical FRET Rango-importin beta, RanGTP-induced dissociation; Potency, µM (top dose mostly 46.1 µM), inactives show at the highest dose activity change, negative = inhibition; hit rate 0.071% among 340,000; AID 540253, 2011; note: % of control where 0% means no effect; nearly all actives have a fitted effect of over 45% in size
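Rango FRET biosensor (snurportin-1 IBB flanked by N-terminal EYFP and C-terminal CFP10) at 0.1 uM, with 0.25 uM importin beta in PBS, 1mM DTT, 0.02% Tween-20, 0.1% BSA. 0.6 uM Ran, 2mM GTP and 0.2 uM RCC1 were then added for 45 min at room temperature. Inhibition read as loss of FRET rise.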
Rango-impB inh – qHTS Assay for Inhibitors of Rango (Ran-regulated importin-beta cargo) - Importin beta complex formation | hit rate 0.031% among 340,000 | Potency, µM (top dose mostly 92.2 µM), inactives show at the top dose inhibition of complex formation | Importin subunit beta-1 (Homo sapiens), Q14974 | Rango CFP/YFP FRET sensor + importin beta, 45 min;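 note: 0% = DMSO wells and 100% = buffer wells lacking importin beta; nearly all actives have a fitted effect of over 15% in size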
Target sequence (Q14974 whole entry, looked up): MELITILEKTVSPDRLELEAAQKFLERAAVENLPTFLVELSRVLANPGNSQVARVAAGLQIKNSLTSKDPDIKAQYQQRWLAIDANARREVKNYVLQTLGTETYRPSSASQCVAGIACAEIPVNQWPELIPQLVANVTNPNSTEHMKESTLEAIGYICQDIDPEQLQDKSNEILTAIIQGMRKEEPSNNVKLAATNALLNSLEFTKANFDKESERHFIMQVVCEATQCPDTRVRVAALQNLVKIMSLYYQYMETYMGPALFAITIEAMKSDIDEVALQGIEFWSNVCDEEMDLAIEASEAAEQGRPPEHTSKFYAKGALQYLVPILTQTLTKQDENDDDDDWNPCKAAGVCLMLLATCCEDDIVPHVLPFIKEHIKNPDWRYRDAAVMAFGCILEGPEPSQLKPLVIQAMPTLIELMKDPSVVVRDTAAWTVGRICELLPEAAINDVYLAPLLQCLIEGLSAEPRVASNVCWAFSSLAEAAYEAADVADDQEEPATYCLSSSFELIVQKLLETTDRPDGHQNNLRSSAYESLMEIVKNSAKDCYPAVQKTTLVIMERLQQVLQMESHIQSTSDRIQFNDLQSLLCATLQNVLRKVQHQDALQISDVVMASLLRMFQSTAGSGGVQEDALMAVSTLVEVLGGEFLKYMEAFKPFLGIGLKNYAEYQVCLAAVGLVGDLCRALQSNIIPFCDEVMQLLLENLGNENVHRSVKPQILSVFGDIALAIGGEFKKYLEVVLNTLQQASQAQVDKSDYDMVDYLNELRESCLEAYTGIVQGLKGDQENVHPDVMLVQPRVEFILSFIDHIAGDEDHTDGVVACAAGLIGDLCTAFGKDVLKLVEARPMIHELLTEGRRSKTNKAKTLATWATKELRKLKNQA
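FRET biosensor (snurportin 1 IBB flanked by EYFP and cerulean), 50 nM, with compound 5 min, then 0.125 microM importin beta in PBS, 1 mM DTT, 0.02% Tween-20, 0.1% BSA. CFP/YFP ratio read after 45 min at room temperature; pre-read flags interference.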
* marks the source's active call; other numbers are inactive results; u = inconclusive; x = not tested or not shown; [ ] = remark or other dose. Unless noted, calls come from the whole dose curve. Potency is the fitted concentration of half-maximal effect.

SMILES | ClpP mod | PTAP TSG101 blk | ALOX12 inh | TDP1 block | Rango dissoc inh | Rango-impB inh
COc1ccc(-c2ccc(CCC(=O)NC3CCS(=O)(=O)C3)o2)cc1 (stereo not drawn) | x | x | -3% | x | x | x
Cc1cccc(Nc2nc(-c3cc4cc(Br)ccc4oc3=O)cs2)c1 | x | x | -7% | x | x | x
CCNc1sc(C(C)=O)c(N)c1C#N | x | x | 3.2µM* | x | x | x
Cc1c(C(=O)NCc2cccc(Cl)c2)sc2nc[nH]c(=O)c12 | 22µM* | x | -9% | 7% | x | x
CSc1nc(Sc2ccccc2Cl)c2ccccc2n1 | 32µM* | -4% | 0% | u | -22% | u
O=C(NCC1CC1)c1ccc(-n2ccnc2)c2ccoc12 | -2% | x | 10µM* | x | x | x
N#Cc1c(-c2ccco2)nc(SCC(=O)Nc2cccc(Cl)c2)[nH]c1=O | -2% | -7% | 22µM* | -6% | -19% | -3%
CSC1=N/C(=C\c2ccc(C)s2)C(=O)S1 | 1% | -1% | -18% | -14% | -7% | u
O=C(CSc1nnnn1-c1ccc(F)cc1)c1ccc(O)c(O)c1 | x | -3% | 14µM* | 8% | 1% | 0%
CCCCCn1c(=NC(=O)c2ccco2)c(C(=O)OCC)cc2c(=O)n3ccccc3nc21 | 16µM* | -2% | -22% | 3% | u | u
COc1ccc(C(=O)Nc2ccc(C(O)[C@H]3COCC(=O)N3C)cc2)cc1 (stereo partly drawn) | x | x | 27%[176 µM] | x | x | x
CCn1cc(S(=O)(=O)c2ccc(C)cc2C)c(=O)c2cc(F)c(N3CCCC3)cc21 | 32µM* | x | -20% | 2% | x | x
Cc1nn(C)c2c1c(-c1ccccc1)cc(=O)n2Cc1ccc(Br)cc1F | -3% | x | -18% | 5% | x | x
O=C1C=CC(=O)N1Cc1ccncc1 | -5% | -6% | u | x | -16% | u
COc1ccc(-c2cc(-c3cccc(OC)c3OC)cn3cncc23)cc1 | x | x | 71µM* | x | x | x
Clc1ccc(-c2onc3ccc(C4OCCO4)cc23)cc1 | x | x | -10% | x | x | x
CCN1C(=O)C(CC(=O)Nc2c(C)cccc2C)Nc2cc(S(=O)(=O)N(C)C)ccc21 (stereo not drawn) | 28µM* | -2% | 15% | 2% | -9% | 0%
COc1ccc(CNC(=O)C[C@H]2C[C@H](C(=O)N3CCOCC3)[C@@]3(CCC4CCCC4)c4[nH]c5cc(-c6ccco6)ccc5c4CCN3C2=O)cc1OC | 4% | 0% | 40µM* | 4%[56.1 µM] | 18% | -5%
O=[N+]([O-])c1ccccc1N/N=C/c1cccc(O)c1O | 1% | -7% | -13% | x | -5% | 5%
CCNc1ncnc2sc3c(c12)CCN(C(=O)c1ccncc1)C3 | x | x | 34% | x | x | x
COc1ccc(C2Nc3ccccc3C(=O)N2c2ccc(F)cc2)cc1COc1ccc(NC(C)=O)cc1 (stereo not drawn) | 5% | x | x | 0% | x | x
COc1ccc(-n2sc3ccc(F)cc3c2=O)cc1 | -2% | x | 1.1µM* | 0% | 0% | -1%
CN(C)CCNC(=O)c1cccc2nc3c(ccc4ccccc43)nc12 | -26% | -7% | -13% | x | u | u
Cc1ccc(-c2n[nH]c(=S)n2Cc2ccccc2)cc1 | -26% | 1% | 40µM* | 2% | -6% | 0%
S=C(NCc1ccccc1)N/N=C/c1ccccn1 | x | x | -29% | x | x | x
SMILES | ClpP mod | PTAP TSG101 blk | ALOX12 inh | TDP1 block | Rango dissoc inh | Rango-impB inh
CCc1cc2c(=O)c(-c3nc4ccccc4n3C)coc2c(CN2CCN(C)CC2)c1O | -14% | -5% | -8% | 50µM* | -5% | -1%
CCOc1ccc(NC(=O)N2CCCC(Cn3c(C4CC4)nc4cccnc43)C2)cc1 (stereo not drawn) | x | x | 26% | x | x | x
CSc1nnc(-c2ccco2)c(-c2ccco2)n1 | 0% | -5% | 22µM* | x | -6% | u
COc1ccc(-c2ccc(-c3nnc(-c4cc(OC)ccc4OC)o3)cc2)cc1 | 16µM* | -7% | 2% | 2% | 5% | -1%
FC(F)(F)Oc1cccc(CNC[C@H]2Cn3ccnc3CO2)c1 | x | x | 42%[176 µM] | x | x | x
COc1ccc(OCCN(C)CC(C#N)CCC#N)cc1 (stereo not drawn) | x | x | -46% | x | x | x
Cc1cc2oc(C(=O)Nc3sc4c(c3C#N)CCCC4)cc(=O)c2cc1Cl | x | x | 6% | x | x | x
CCc1nc2c(OCC(=O)c3ccc(Cl)cc3Cl)cccn2c1N(C=O)Cc1ccccc1 | -14% | x | 14µM* | x | x | x
Cc1ccc(S(=O)(=O)N2CCCCC2)cc1C(=O)Nc1ncn[nH]1 | x | x | x | 50µM* | x | x
O=C(O)c1ccc2cc[nH]c2c1 | 16µM* | 0% | -22% | 2% | 0% | 1%
